Source: PubChem BioAssay
Rows were chosen to be rich in hits. Some 2.9% of all compounds tested hit in one or more screens of this group.
DRD3 agonist: activates the human D3 dopamine receptor. D3R DiscoveRx beta-arrestin cells, luminescence, 90 min. P35462. 410,000 compounds, 0.58% hits. AID 652048. max activation, %; in the data active = max activation above about 30%
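Agonist-mode cell screen: cells plated at 1500/well and incubated overnight at 37 °C, then exposed to library compounds for 90 min at 37 °C. Detection reagent was added for 30–60 min at room temperature, and luminescence was read.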
Integrin act MD: activators of alpha7 integrin expression for muscular dystrophy; alpha7betagal myoblasts, beta-gal FDG fluorescence, 48 h; Potency, µM (titrated, usually from 38.3 µM), hits mostly activators; 350,000 compounds, 0.064% hits; also: nearly all actives have a fitted effect of over 60% in size
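Alpha7betagal+/- myoblasts (passage 13) were plated 16-24 hr, then exposed to compounds (1:260 dilution of DMSO stock) for 48 hours at 37C. After MPER lysis, β-galactosidase reporter activity was read as FDG fluorescence (ex 480/em 540) after 30 minutes.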
mIDH1 inhibitor: human IDH1 R132H inhibition. O75874. IDH1-R132H enzyme, NADPH consumption, diaphorase/resazurin fluorescence. Potency, µM (series often up to 76.6 µM), actives largely listed as inhibitors. 390,000 compounds, 0.093% hits; also: nearly all actives have a fitted effect of over 65% in size
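IDH1-R132H (0.5 ug/mL dispensed) in pH 7.5 Tris buffer was preincubated 30 min with compound, then given a substrate mix of 0.016 mM NADPH and 2 mM alpha-KG for 80 min at room temperature; remaining NADPH was read by diaphorase/resazurin fluorescence.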
B2AR arrestin: agonists driving beta-arrestin recruitment to human beta2-adrenergic receptor | 330,000 compounds, 0.02% hits | beta-arrestin recruitment to beta2AR, cell-based reporter | Potency, µM (highest dose often 46.1 µM), actives largely listed as activators | P07550; also: nearly all actives have a fitted effect of over 65% in size
D3 antag: blocks the human D3 dopamine receptor | D3R cells, DiscoveRx beta-arrestin luminescence, antagonist mode; hits give low values | max response, negative = inhibition, % | 360,000 compounds, 2.5% hits | AID 652054; in the data active = max response below about -50%; inconclusive = no clear call, values can overlap the other calls
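Cells plated overnight at 1500 cells/well, then exposed to library compounds with dopamine controls for 90 minutes at 37 degrees C. DiscoveRx reagent added for 30–60 minutes at room temperature; luminescence read, quantitative HTS format.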
IDH1 autofl: counter-screen for mutant IDH1 inhibitors: fluorescence interference | shares compounds with mIDH1 inhibitor | Resorufin detection reagent fluorescence interference, cell-free | inhibition of signal, % at 51.2 µM | 750 tested, under 10 active | AID 623980
IDH1 WT: selectivity of mutant IDH1 inhibitors: human wild-type IDH1. WT IDH1 enzyme, NADPH diaphorase/resazurin fluorescence. shares compounds with mIDH1 inhibitor. Potency, µM (titrated, usually from 115 µM), usual class: inhibitors. 750 compounds, 9% hits; also: nearly all actives have a fitted effect of over 55% in size
Target sequence (O75874 whole entry, looked up): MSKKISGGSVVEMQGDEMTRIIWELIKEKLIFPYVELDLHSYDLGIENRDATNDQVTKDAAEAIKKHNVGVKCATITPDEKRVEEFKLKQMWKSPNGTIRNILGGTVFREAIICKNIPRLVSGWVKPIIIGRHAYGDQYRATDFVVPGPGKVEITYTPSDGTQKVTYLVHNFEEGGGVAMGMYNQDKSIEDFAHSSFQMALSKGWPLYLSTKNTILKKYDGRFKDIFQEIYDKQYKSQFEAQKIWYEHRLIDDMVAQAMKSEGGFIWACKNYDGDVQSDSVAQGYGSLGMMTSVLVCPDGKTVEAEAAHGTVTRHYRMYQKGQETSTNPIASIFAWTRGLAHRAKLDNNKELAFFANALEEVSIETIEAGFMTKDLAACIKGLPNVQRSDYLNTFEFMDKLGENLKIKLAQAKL
mIDH1 confirm: confirmation of human mutant IDH1 inhibitors | Potency, µM (highest dose often 76.6 µM), hits mostly inhibitors | 750 compounds, 83% hits | shares compounds with mIDH1 inhibitor | IDH1 R132H enzyme, NADPH diaphorase/resazurin fluorescence; also: nearly all actives have a fitted effect of over 50% in size
Numbers stand for hits; – = inactive; ? = inconclusive; · = not tested or not shown. Unless noted, calls follow the shape of the dose curve; as a rule, active = well fitted curve in the direction sought with a large enough effect; inconclusive = small, poorly fitted or top-dose-only effect, or another doubt; inactive = no such curve, though single readings can be large; an effect the other way counts as inactive or inconclusive.

SMILES	DRD3 agonist	Integrin act MD	mIDH1 inhibitor	B2AR arrestin	D3 antag	IDH1 autofl	IDH1 WT	mIDH1 confirm
CCC(=O)Oc1ccc(C(=O)Nc2cccc(C(=O)c3ccccc3)c2)cc1	–	–	26µM	–	–	–	–	10µM
CCC1(CC)C(=O)NC(=O)N(C)C1=O	–	·	·	·	·	·	·	·
FC(F)(F)c1ccc2c(c1)N(CCCN1CCN(CCCl)CC1)c1ccccc1S2	–	–	37µM	–	-78	–	–	8.9µM
Cc1ccc(C)c(-n2c(C)nc3ccccc3c2=O)c1	–	–	–	–	–	·	·	·
ClC1=C(Cl)C2(Cl)C(CBr)CC1(Cl)C2(Cl)Cl (stereo not drawn)	–	·	·	·	·	·	·	·
CCCCCc1nc2c(c(=O)c3ccccc3n2C)c(=O)n1C1CCCCCC1	–	–	10µM	–	–	–	35µM	5µM
CCOC(=O)c1c(-n2c(C)cc(C=C3C(=O)NC(=O)NC3=O)c2C)sc2c1CCCC2	–	–	18µM	–	–	–	28µM	11µM
COCCCn1c(N)c(C(=O)Nc2sc3c(c2C(=O)OC)CCCC3)c2nc3ccccc3nc21	–	–	?	–	–	–	–	?
CCOCCOC(C)=O	–	·	·	·	·	·	·	·
Cc1cc(C=C2C(=O)NC(=S)NC2=O)c(C)n1-c1ccc2c(c1)OCO2	–	–	41µM	–	–	–	?	35µM
CC(=O)OO	–	·	·	·	·	·	·	·
CC[C@H](C)[C@H]1O[C@]2(C=C[C@@H]1C)C[C@@H]1C[C@@H](C/C=C(\C)[C@@H](O[C@H]3C[C@H](OC)[C@@H](O[C@H]4C[C@H](OC)[C@@H](O)[C@H](C)O4)[C@H](C)O3)[C@@H](C)/C=C/C=C3\CO[C@@H]4[C@H](O)C(C)=C[C@@H](C(=O)O1)[C@]34O)O2	–	·	·	·	·	·	·	·
Nc1ccc(CCN2CCCC2)cc1	–	–	–	–	–	·	·	·
